In PubChem BioAssay AID602283 (Johns Hopkins Ion Channel Center, 2012):
Out of some 1,100 compounds screened, about 940 (85%) were called active. The set was probably picked from earlier hits. A selection follows. Unmarked numbers belong to inactive results.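 Rule for the calls: active = inhibition exceeding 3 SD of buffer-only control wells (cut at about 26% in these data); inactive = the rest.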

assay: M3R calcium signalling without RGS4 expression – cell-based, HEK293 M3R, non-induced RGS4, Fluo-4 calcium, counter-screen for RGS4 activator project, primary screen (AID 602283); settings: HEK293 M3R non-induced RGS4, Fluo4 calcium flux, at 10 µM, active compounds read high, after carbachol challenge at its EC90;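 note: percent drop in integrated peak-minus-baseline over baseline Fluo4 ratio after carbachol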

SMILES | inhibition
CCCN(CCc1ccccc1)C1CCc2c(O)cccc2C1 (stereo not given) | 34.8% (active)
Cc1oc2c(F)c(F)c(F)c(F)c2c1S(=O)(=O)Nc1cccc(C(F)(F)F)c1 | 88.8% (active)
CCc1ccccc1NC(=O)[C@@H]1CCC(=O)N1C1OC(=O)c2c1ccc(OC)c2OC (stereo not given in full) | 0% [the number is a placeholder, only the call stands]
O=C(c1cccs1)C1C(c2ccc(Br)cc2)NC(=S)NC1(O)C(F)(F)F (stereo not given) | 90.8% (active)
CCOC(=O)c1c(NC(=O)NC(C)(C)C)sc2c1CCN(C)C2 | 0% [the number is a placeholder, only the call stands]
C#CC(CCN1CCCCC1)(OC)c1ccccc1 (stereo not given) | 63.8% (active)
COc1cc(/C=C(\C#N)c2nc3ccccc3[nH]2)ccc1O | 61.3% (active)
CC(C)C(c1nnnn1CCc1ccccc1)N1CCN(C(=O)c2ccco2)CC1 (stereo not given) | 25.8% (active)
CCOC(=O)C1=C(NC(=S)NC(=O)c2ccccc2)c2ccccc2CC1(C)C | 61.3% (active)
COc1cccc(CNC(=O)CCC2CCCN(Cc3ccc(OC(F)F)cc3)C2)c1 (stereo not given) | 83.8% (active)
Cc1ccc(SCC(=O)c2cc(C)c(OC(=S)N(C)C)c(C)c2)cc1 | 42.8% (active)
Cc1ccc(OCCCCN2CCCCC2)c(Br)c1 | 0% [the number is a placeholder, only the call stands]
Cc1ccccc1C(OCCN(C)C)C1CCCCC1 (stereo not given) | 95.3% (active)
Cc1ccc(C)c(N2CCN(C(=O)CCCn3c(=O)c4cccn4c4cccnc43)CC2)c1 | 55.3% (active)
COc1cccc(-c2cc3nc4c(c(N5CCC6(CC5)OCCO6)n3n2)CCCC4)c1 | 31.8% (active)
CN(C)CCOc1ccc(Cl)cc1C(C)(C)C | 47.8% (active)
CCCCCC(O)(CCN1CCCCC1)c1ccccc1 (stereo not given) | 95.3% (active)
COc1ccc(CN2CCCC(C(=O)c3ccc(Cl)cc3)C2)cc1Cn1cncn1 (stereo not given) | 68.8% (active)
COc1ccc(C(=O)NC2CCCc3c2cnn3-c2cccc(C)c2C)c(OC)n1 (stereo not given) | 64.8% (active)
CN(C)S(=O)(=O)N1CCC(Oc2cccc(C(=O)NCCCC3CCCC3)c2)CC1 | 61.8% (active)
Cc1cc2oc3ccc(NCCC4CCCN4C)cc3c(=O)c2cc1C (stereo not given) | 87.8% (active)
Cc1ccc(C)c(N2CCN(C(=O)CCCCCn3c(=S)[nH]c4ccc(N5CCOCC5)cc4c3=O)CC2)c1 | 52.8% (active)
CCOc1ccc(C(CC(=O)O)NC(=O)COc2ccccc2)cc1 (stereo not given) | 0% [the number is a placeholder, only the call stands]
COc1ccc(/C=C(\C#N)c2c[nH]c3ccccc23)cc1 | 70.8% (active)
Cc1nn(C)cc1N1C(=O)c2cccc3c(N)ccc(c23)C1=O | 101% (active)

SMILES | inhibition
OCCC1CN(Cc2ccc3nsnc3c2)CCN1C1CCCC1 (stereo not given) | 43.8% (active)
OC(CN=c1sc2ccccc2n1CC(O)COc1ccccc1)COc1ccccc1 (stereo not given) | 92.8% (active)
CCc1c(C)sc(NC(=O)c2ccc(Br)o2)c1C(=O)OC | 0% [the number is a placeholder, only the call stands]
Cc1ccc(N2C(=O)CC(Nc3cccc4ccccc34)C2=O)cc1 (stereo not given) | 0% [the number is a placeholder, only the call stands]
Cc1ccnc(SCCn2c(N(C)Cc3ccccc3)nc3c2c(=O)n(C)c(=O)n3C)n1 | 28.3% (active)
COc1ccccc1C(CNC(=O)c1cccc(NS(=O)(=O)c2ccc(Br)cc2)c1)N(C)C (stereo not given) | 51.3% (active)
O=C(Cn1c(N2CCN(C/C=C/c3ccccc3)CC2)nc2ccccc21)c1ccccc1 | 91.8% (active)
Cc1cccc(-c2nc3ccc(C(=O)NCCN4CCN(C)CC4)cc3nc2-c2cccc(C)c2)c1 | 93.8% (active)
N=c1c2c3c(sc2nc2n1CCCCC2)CCCC3 | 55.8% (active)
Cc1cccc(-c2nc(Nc3ccc(O)cc3)c3ccccc3n2)c1 | 35.3% (active)
O=C(CN1CCCCCC1)Nc1ccc(S(=O)(=O)N2CCCCC2)cc1 | 83.8% (active)
CCC1C=C(c2ccccc2)C=CN=C1N(CC)CC (stereo not given) | 83.8% (active)
COc1ccc(CN(C)C(=O)c2cc(-c3ccc(C)cc3C)nc3ccccc23)c(OC)c1OC | 51.3% (active)
CCC1CCCCN1CCCNC(=O)c1cc2c(Cl)nc3ccccc3c2s1 (stereo not given) | 71.8% (active)
Cc1nc(N2CCN(c3ccccn3)CC2)c2c(C)c(C(=O)Nc3ccc(F)cc3)sc2n1 | 72.8% (active)
COc1ccc(C(=O)Nc2nc(-c3ccc(S(=O)(=O)N4CCOCC4)cc3)cs2)cc1 | 36.3% (active)
COc1ccc(-c2cc(C(=O)N(C)Cc3ccccc3)c3ccccc3n2)cc1 | 72.3% (active)
Oc1ccccc1N1CCN(c2ncnc3sc(-c4ccccc4)cc23)CC1 | 26.3% (active)
COC(=O)c1ccc(CN2CCC(CO)(Cc3ccc(OC)cc3)CC2)cc1 | 70.8% (active)
O=S(=O)(c1ccc(Br)cc1)n1ccc2ccccc21 | 36.8% (active)
COc1cccc(/C=N/Nc2cc(C)nc(-c3ccccc3O)n2)c1O | 85.8% (active)
CN(C)c1ccc(/C=C2\NC(=S)N(Cc3ccccc3)C2=O)cc1 | 62.8% (active)
CN1CCN(C(=O)N2c3ccccc3CCc3ccccc32)CC1 | 57.3% (active)
Cc1ccc(OS(=O)(=O)c2ccc(-c3csc(C)n3)s2)c(C)c1 | 33.8% (active)
S=c1[nH]nc(-c2ccc(Cl)cc2)n1CC1CCCO1 (stereo not given) | 0% [the number is a placeholder, only the call stands]
